Results filed as inconclusive are left out. Calls of active or inactive are those of the source. Calls follow the shape of the dose curve; as a rule, active = well fitted curve in the direction sought with a large enough effect in the repeat runs; inconclusive = weak or mixed curves; inactive = no such curve, though single readings can be large; an effect the other way counts as inactive or inconclusive.
System: not listed separately
Assay: qHTS assay to identify small molecule agonists of the retinoic acid receptor (RAR) signaling pathway (AID 1159553)
Conditions: C3RL4 RARE luciferase reporter, agonist, 6 h; activation: at 73.3 µM (top of the series)
In short: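 Seed C3RL4 reporter cells at 1,000 per well and incubate overnight at 37 C. Add compounds in DMSO, incubate 6 hr. Add luciferase reagent, wait 30 min at room temperature, read luminescence.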
% is scaled to controls: 0 for no effect and ±100 for the full control effect; potency is read from the fitted curve at half-maximal effect.

SMILES	activation	Potency
Nc1ccc(C(=O)OCC(O)CO)cc1 (stereo unspecified)	0.14% (inactive)	
C=CCOC(=O)c1ccc(C(=O)OCC=C)c(C(=O)OCC=C)c1	0.193% (inactive)	
F[Si-2](F)(F)(F)(F)F	-0.11% (inactive)	
CCN(Cc1cccc(S(=O)(=O)O)c1)c1ccccc1	0.173% (inactive)	
CC(=O)c1ccc(OCC(=O)N2CCCCC2)cc1		13.3 µM (active)
CCCCCCCCCOCC1CO1 (stereo unspecified)	2.2% [at 94.8 µM] (inactive)	
CC1=NN(c2ccc(S(=O)(=O)O)cc2)C(=O)C1N=Nc1ccccc1 (stereo unspecified)	3.45% (inactive)	
O=C(/C=C/c1ccccc1)NCCO	0.326% (inactive)	
CC(C)(CO)[C@@H](O)C(=O)NCCCO	0.517% (inactive)	
CC(=O)N1CCN(c2ccc(O)cc2)CC1	-0.51% (inactive)	
O=S(=O)(O)SSS(=O)(=O)O	2.74% (inactive)	
COc1cc([N+](=O)[O-])ccc1N	1.25% (inactive)	
CC(C)C(=O)Nc1cccc(C(F)(F)F)c1	5.52% (inactive)	
CCNC(=O)/C=C/c1cccc(Br)c1		15 µM (active)
O=C1c2ccccc2-c2ccccc21	2.69% [at 94.8 µM] (inactive)	
CCCCC(CC)CNC(=O)CC(C)OC(=O)CCC(=O)O (stereo unspecified)		29.8 µM (active)
Cc1ccc2c(c1)c1c3n2CCNC3CCC1 (stereo unspecified)	-6.07% (inactive)	
CC(=O)c1ccc2c(c1)CCCC2	2.13% (inactive)	

System: not listed separately
Assay: qHTS assay to identify small molecule antagonists of the estrogen related receptor (ERR) signaling pathway from Tox21 library - cell viability counter screen (AID 1224834); also: nearly all actives have a fitted effect of over 30% in size
Conditions: ERR reporter cells viability, CellTiter-Fluor, 17.5 h; series mostly up to 92.4 µM; viability change, negative = cytotoxic: at the top concentration
In short: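 ERR cells, 2,000/well; 6 h settle at 37 C/5% CO2; pin-tool compound transfer in DMSO; 17.5 h at 37 C; CellTiter-Fluor, 30 min; fluorescence intensity.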

SMILES	viability change, negative = cytotoxic	Potency
CC(C)CCCCCCOC(=O)C1CCCCC1C(=O)OCCCCCCC(C)C (stereo unspecified)	4.94% (inactive)	
Nc1ccc(C(=O)OCC(O)CO)cc1 (stereo unspecified)	-0.715% [at 42.5 µM] (inactive)	
CCCC(C)CC (stereo unspecified)	4.25% (inactive)	
C=CCOC(=O)c1ccc(C(=O)OCC=C)c(C(=O)OCC=C)c1	5.83% (inactive)	
C=CC(C)(O)CC/C=C(\C)CC (stereo unspecified)	6.18% (inactive)	
F[Si-2](F)(F)(F)(F)F	-0.172% (inactive)	
CCOc1ccc(NC(=O)OC(C)C)cc1OCC	-0.032% (inactive)	
COc1ccc(NS(=O)(=O)c2ccc(N)cc2)nn1	1.45% [at 42.5 µM] (inactive)	
CCN(Cc1cccc(S(=O)(=O)O)c1)c1ccccc1	0.795% (inactive)	
CC(=O)c1ccc(OCC(=O)N2CCCCC2)cc1	-3.57% [at 42.5 µM] (inactive)	
CC(C)COC(=O)/C=C/c1ccccc1	0.58% (inactive)	
C=C(C)C(=O)OCCCCCCOC(=O)C(=C)C	-9.73% (inactive)	
NC(Cc1c[nH]c2ccccc12)C(=O)O (stereo unspecified)	-4.35% [at 42.5 µM] (inactive)	
CCCCCCCCCOCC1CO1 (stereo unspecified)	1.93% (inactive)	
CC1=NN(c2ccc(S(=O)(=O)O)cc2)C(=O)C1N=Nc1ccccc1 (stereo unspecified)		54.5 µM (active)
O=C(/C=C/c1ccccc1)NCCO	0.332% [at 42.5 µM] (inactive)	
CC(C)(CO)[C@@H](O)C(=O)NCCCO	7.42% [at 42.5 µM] (inactive)	
CN=C(NC#N)NCCSCc1csc(N=C(N)N)n1	3.37% [at 42.5 µM] (inactive)	
CCCCCCCCCCCCCC(=O)OC	-0.0327% (inactive)	

SMILES	viability change, negative = cytotoxic	Potency
CC(=O)N1CCN(c2ccc(O)cc2)CC1	7.16% [at 42.5 µM] (inactive)	
O=S(=O)(O)SSS(=O)(=O)O	-3.26% (inactive)	
Nc1ccnc(=O)[nH]1	3.89% (inactive)	
CCCOCCOCCOCCO	-3.73% (inactive)	
CCCCCN(CCCOC)C(=O)C(CCC(=O)O)NC(=O)c1ccc(Cl)c(Cl)c1 (stereo unspecified)	1.83% [at 42.5 µM] (inactive)	
COc1cc([N+](=O)[O-])ccc1N		24.3 µM (active)
CC(C)C(=O)Nc1cccc(C(F)(F)F)c1	-2.59% [at 42.5 µM] (inactive)	
CCNC(=O)/C=C/c1cccc(Br)c1	-0.757% [at 42.5 µM] (inactive)	
CCOC(=O)CCc1ccccc1	-0.22% (inactive)	
C1=C\CC/C=C\CC/1	2.34% (inactive)	
O=C1c2ccccc2-c2ccccc21	-0.402% (inactive)	
CN(C1CCCCC1)S(=O)(=O)c1ccccc1N	-2.18% (inactive)	
CCCCCC(=O)OCC	2.13% (inactive)	
C=CCOCC(CO)(COCC=C)COCC=C	2.93% [at 42.5 µM] (inactive)	
Nc1ccc(/C=C/c2ccc(N)cc2S(=O)(=O)O)c(S(=O)(=O)O)c1	2.37% [at 0.349 µM] (inactive)	
CCCCC(CC)CNC(=O)CC(C)OC(=O)CCC(=O)O (stereo unspecified)	4.7% [at 42.5 µM] (inactive)	
Cc1ccc2c(c1)c1c3n2CCNC3CCC1 (stereo unspecified)	1.64% [at 42.5 µM] (inactive)	
CC(=O)c1ccc2c(c1)CCCC2	-5.36% (inactive)	

Target: Luciferin 4-monooxygenase (Photinus pyralis) (UniProt P08659)
Sequence (P08659 whole entry, looked up): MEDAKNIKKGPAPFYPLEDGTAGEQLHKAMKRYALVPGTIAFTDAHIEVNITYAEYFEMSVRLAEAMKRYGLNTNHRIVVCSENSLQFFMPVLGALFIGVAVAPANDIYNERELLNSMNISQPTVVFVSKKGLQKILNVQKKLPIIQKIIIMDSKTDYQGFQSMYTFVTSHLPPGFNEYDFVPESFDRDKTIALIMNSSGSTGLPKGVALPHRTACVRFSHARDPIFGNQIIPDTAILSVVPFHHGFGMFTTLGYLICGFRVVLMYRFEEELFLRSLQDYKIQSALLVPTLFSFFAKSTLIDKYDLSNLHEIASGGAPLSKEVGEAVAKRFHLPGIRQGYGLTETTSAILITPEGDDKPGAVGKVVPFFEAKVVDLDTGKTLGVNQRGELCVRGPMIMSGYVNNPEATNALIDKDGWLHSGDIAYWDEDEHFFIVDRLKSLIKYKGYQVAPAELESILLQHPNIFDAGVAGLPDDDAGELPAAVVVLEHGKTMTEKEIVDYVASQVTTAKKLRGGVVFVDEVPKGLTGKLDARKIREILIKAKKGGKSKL
Assay: qHTS assay to identify small molecule inhibitors of firefly luciferase (AID 1224835); also: nearly all actives have a fitted effect of over 25% in size
Conditions: purified P. pyralis luciferase, luminescence inhibition; series mostly up to 115 µM; activity change, negative = inhibition: at the top concentration
In short: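 Quantitative HTS format; KM concentrations of both substrates. Purified P. pyralis FLuc activity quantified from luminescence images.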

SMILES	activity change, negative = inhibition	Potency
CC(C)CCCCCCOC(=O)C1CCCCC1C(=O)OCCCCCCC(C)C (stereo unspecified)	2.06% (inactive)	
Nc1ccc(C(=O)OCC(O)CO)cc1 (stereo unspecified)	-0.308% [at 52.9 µM] (inactive)	
CCCC(C)CC (stereo unspecified)	1.91% (inactive)	
C=CC(C)(O)CC/C=C(\C)CC (stereo unspecified)	-0.456% (inactive)	
F[Si-2](F)(F)(F)(F)F	5.83% (inactive)	
CCOc1ccc(NC(=O)OC(C)C)cc1OCC	-0.683% (inactive)	
COc1ccc(NS(=O)(=O)c2ccc(N)cc2)nn1	0.335% [at 52.9 µM] (inactive)	
CC(C)COC(=O)/C=C/c1ccccc1		7.1 µM (active)
C=C(C)C(=O)OCCCCCCOC(=O)C(=C)C	-8.58% (inactive)	
NC(Cc1c[nH]c2ccccc12)C(=O)O (stereo unspecified)	-1.15% [at 52.9 µM] (inactive)	
CC1=NN(c2ccc(S(=O)(=O)O)cc2)C(=O)C1N=Nc1ccccc1 (stereo unspecified)		71 µM (active)
CC(C)(CO)[C@@H](O)C(=O)NCCCO	1.68% [at 52.9 µM] (inactive)	
CN=C(NC#N)NCCSCc1csc(N=C(N)N)n1	0.442% [at 52.9 µM] (inactive)	
CCCCCCCCCCCCCC(=O)OC	0.636% (inactive)	
CC(=O)N1CCN(c2ccc(O)cc2)CC1	-2.11% [at 52.9 µM] (inactive)	
Nc1ccnc(=O)[nH]1	7.7% (inactive)	
CCCOCCOCCOCCO	3.96% (inactive)	
CCCCCN(CCCOC)C(=O)C(CCC(=O)O)NC(=O)c1ccc(Cl)c(Cl)c1 (stereo unspecified)	-7.25% [at 52.9 µM] (inactive)	
COc1cc([N+](=O)[O-])ccc1N	4.41% (inactive)	
CCOC(=O)CCc1ccccc1	-0.0333% (inactive)	
C1=C\CC/C=C\CC/1	4.78% (inactive)	
CN(C1CCCCC1)S(=O)(=O)c1ccccc1N	-13.8% (inactive)	
CCCCCC(=O)OCC	-0.228% (inactive)	
C=CCOCC(CO)(COCC=C)COCC=C	-0.454% [at 52.9 µM] (inactive)	
Nc1ccc(/C=C/c2ccc(N)cc2S(=O)(=O)O)c(S(=O)(=O)O)c1	0.257% [at 0.435 µM] (inactive)	
Cc1ccc2c(c1)c1c3n2CCNC3CCC1 (stereo unspecified)	1.48% [at 52.9 µM] (inactive)	

Source: PubChem BioAssay (Tox21)
